This is a sample that favours compounds with a hit; in the whole collection about 21% have one here.
D3 antag = qHTS of D3 Dopamine Receptor Antagonist: qHTS | AID 652054, 2013 | D3R cells, DiscoveRx beta-arrestin luminescence, antagonist mode; stronger effect = lower value | actives 2.5% (n = 360,000) | max response, negative = inhibition, % | D(3) dopamine receptor (Homo sapiens), P35462; in the data active = max response below about -50%; inconclusive = no clear call, values can overlap the other calls
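Cells expressing the human receptor were seeded at 1500 cells/well, incubated overnight at 37 degrees C in 5% CO2, then exposed to library compounds with dopamine controls for 90 minutes at 37 degrees C before luminescent detection.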
D3 ag = qHTS of D3 Dopamine Receptor Agonist: qHTS; D(3) dopamine receptor (Homo sapiens), P35462; D3R DiscoveRx beta-arrestin cells, luminescence, 90 min; max activation, %; actives 0.58% (n = 410,000); in the data active = max activation above about 30%
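Agonist-mode cell screen: cells plated at 1500/well and incubated overnight at 37 °C, then exposed to library compounds for 90 min at 37 °C. Detection reagent was added for 30–60 min at room temperature, and luminescence was read.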
DT40 TDP1 no CPT = qHTS for Inhibitors of human tyrosyl-DNA phosphodiesterase 1 (TDP1): qHTS in cells in absence of CPT; DT40 Tdp1-/- hTDP1 cells, no CPT, ATP luminescence, 48 h; Potency, µM (doses to about 46.2 µM), actives largely listed as inhibitors; actives 15% (n = 420,000); AID 686978, 2013; also: nearly all actives have a fitted effect of over 55% in size
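Chicken DT40 Tdp1-/- cells stably complemented with human TDP1 were seeded at 400 cells/well with DMSO in place of 20 nM camptothecin. After compound pinning, cells grew at least 48 hr at 37 °C; viability read by CellTiter-Glo luminescence.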
ClpP mod = qHTS Assay for Activators of ClpP; Potency, µM (titrated, usually from 57.5 µM); purified B. subtilis ClpP, FRET peptide cleavage, 20 min; actives 1.9% (n = 340,000); ATP-dependent Clp protease proteolytic subunit (Bacillus subtilis (strain 168)), P80244; active = well fitted falling curve with a large enough effect; inconclusive = small, poorly fitted or top-dose-only effect; inactive = no such curve, though single readings can be large or run the other way; also: the source files actives as falling curves though it sought activators and does not explain the sign; nearly all actives have a fitted effect of over 65% in size
Target sequence (P80244 whole entry, looked up): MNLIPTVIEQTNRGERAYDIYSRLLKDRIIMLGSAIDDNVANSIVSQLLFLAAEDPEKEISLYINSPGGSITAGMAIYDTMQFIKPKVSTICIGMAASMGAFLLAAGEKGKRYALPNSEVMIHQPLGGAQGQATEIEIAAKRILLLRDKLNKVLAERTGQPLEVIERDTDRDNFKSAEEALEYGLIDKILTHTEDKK
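Buffer: 100 mM Tris/HCl pH8, 100 mM KCl, 0.05% low protease BSA, 2.5% glycerol, 0.01% Tween-20. ClpP 10 microg/mL final; 20 min RT; delta FRET normalized to ADEP and DMSO controls.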
IL1B secr inh = qHTS for Inhibitors of Inflammasome Signaling: IL-1-beta AlphaLISA Primary Screen; THP-1 LPS/ATP IL-1B secretion, AlphaLISA, 16 h; stronger effect = lower value; activity change, % at 57.5 µM; actives 4.7% (n = 360,000); in the data active = activity change below about -50%; inconclusive = mostly about -30% to -49%
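Secreted IL-1B measured by AlphaLISA bead assay after 16 h compound exposure of THP-1 cells; compounds (final up to 57.5 uM) added 1 h before LPS (250 ng/mL) and ATP (1.25 mM) stimulation; lower signal means less secretion.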
DT40 TDP1 CPT = qHTS for Inhibitors of human tyrosyl-DNA phosphodiesterase 1 (TDP1): qHTS in cells in presence of CPT; chicken DT40 Tdp1-/-;hTDP1 cells + 20 nM CPT, ATP luminescence, 48 h; Potency, µM (top dose mostly 46.2 µM), hits mostly inhibitors; actives 12% (n = 420,000); AID 686979, 2013; also: nearly all actives have a fitted effect of over 55% in size
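Chicken DT40 Tdp1-/- cells stably complemented with human TDP1 were seeded at 400 cells/well in medium containing 20 nM camptothecin, exposed to pin-transferred compounds, and grown at 37 °C for at least 48 hr. Viability was read as ATP luminescence.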
Large screens that a line does not name were inactive. Unless noted, calls follow the shape of the dose curve; as a rule, active = well fitted inhibition curve with a large enough effect; inconclusive = small, poorly fitted or top-dose-only effect; inactive = flat fitted curve, though single readings scatter.

Cc1cc(C)cc(N(CC(=O)O)S(=O)(=O)c2c(C)noc2C)c1	none
Cc1ccc(Cl)cc1N1CCN(C(=O)c2cc3c(-c4ccccc4F)nn(C)c3s2)CC1	DT40 TDP1 no CPT 14.6µM, DT40 TDP1 CPT inconclusive (no result: D3 antag, IL1B secr inh)
CCOC(=O)c1c(C)[nH]c(C)c1S(=O)(=O)N1CCC(C(=O)N2CCN(c3ccccc3)CC2)CC1	none (no result: D3 antag, IL1B secr inh)
CCCNC(=O)C1CCC(Cn2c(=O)c3sccc3n(CC(=O)N3CCCC3)c2=O)CC1 (centres undefined)	none (no result: D3 antag, IL1B secr inh)
O=C(CSc1nnc(-c2cccnc2)n1Cc1ccccc1)NCc1ccccc1	D3 antag inconclusive
COc1ccc(N2CCN(S(=O)(=O)c3ccc(-c4ccno4)cc3OC)CC2)cc1	none (no result: D3 antag, IL1B secr inh)
O=C(c1ccccc1)N1N=C(C(F)(F)F)CC1(O)c1ccc(F)cc1 (centres undefined)	DT40 TDP1 no CPT inconclusive, DT40 TDP1 CPT inconclusive
Cc1cccc(NS(=O)(=O)c2ccc3c(c2)CCN3C(=O)CCC(=O)O)c1	none
Cc1ccc(NC(=O)C2CCCN(S(=O)(=O)c3ccc(-n4cnnn4)cc3)C2)cc1 (centres undefined)	none (no result: ClpP mod)
CCC(=O)Nc1cccc2c1C(=O)N(C)C2=O	ClpP mod 25.1µM
Cc1ccc([N+](=O)[O-])cc1NC(=O)Nc1onc(C)c1C	DT40 TDP1 no CPT inconclusive
Cc1c(S(=O)(=O)N2CCN(c3cccc(Cl)c3)CC2)c(=O)n(C)c(=O)n1C	none
CCc1nnc(NC(=O)C23CC4CC(CC(C4)C2)C3)s1	none
CCN(C(=O)COC(=O)c1ccccc1NCCO)C1CCS(=O)(=O)C1 (centres undefined)	none (no result: ClpP mod)
CC1CN(S(=O)(=O)c2cccc(C(=O)NCCC3=CCCCC3)c2)CC(C)O1 (centres undefined)	DT40 TDP1 no CPT 20.6µM, DT40 TDP1 CPT 11.6µM
CCOC(=O)COc1ccc(S(=O)(=O)c2ccc(OCC(=O)OCC)cc2)cc1	IL1B secr inh -92
CSCC[C@H](N)C(=O)N1CCC(C(=O)N[C@@H](C)C(=O)NCc2ccc(F)cc2)CC1	D3 ag 31
Cc1cc(NC(=O)CCNS(=O)(=O)c2cccc3nsnc23)ccc1Br	none (no result: D3 antag, IL1B secr inh)
CCN(CCn1cccn1)Cc1ccccc1OCC(O)CN1CCc2ccccc2C1 (centres undefined)	D3 antag -58, DT40 TDP1 no CPT inconclusive, DT40 TDP1 CPT inconclusive
COc1ccc(N(CC(=O)N2CCCCC2)S(=O)(=O)c2ccc(OC)c(OC)c2)cc1	none (no result: D3 antag, IL1B secr inh)
CCCCCCNc1ccc(/C=C/c2ccnc3ccccc23)cc1	DT40 TDP1 no CPT 13µM, DT40 TDP1 CPT 16µM (no result: D3 antag, D3 ag, IL1B secr inh)
Nc1nc(SCc2ccccn2)c2ncn(C3OC(CO)C(O)C3O)c2n1 (centres undefined)	none (no result: ClpP mod)
CC(C)(C)NC(=O)NC(=O)CN1C(=O)NC(C)(c2ccccc2)C1=O (centres undefined)	DT40 TDP1 no CPT inconclusive (no result: ClpP mod)
CCOc1ccc2c(O)csc2c1	D3 antag inconclusive, ClpP mod inconclusive
N#CC1=C2SCN(C3CCCCC3)CN2C(=O)CC1c1ccc(F)cc1 (centres undefined)	DT40 TDP1 no CPT 16.4µM, DT40 TDP1 CPT inconclusive (no result: D3 antag, IL1B secr inh)
Cc1cccc(-c2nc(CN3CCCC(C(=O)NCCc4ccc(Cl)cc4)C3)c(C)o2)c1 (centres undefined)	DT40 TDP1 no CPT 8.2µM, DT40 TDP1 CPT 16µM (no result: D3 antag, IL1B secr inh)

High-throughput results from PubChem.
